Measurements: PubChem BioAssay (NCATS)
Inconclusive results are not listed. Activity calls are given as the source filed them. Unless noted, calls follow the shape of the full dose curve.

Experiments:
[1] = qHTS for Inhibitors of the Functional Ribonucleoprotein Complex (vRNP) of Lassa (LASV) Arenavirus: LASV Primary Screen - GLuc reporter signal (AID 1347082; calls by dose curve; tested in HEK293 reporter line; also: nearly all actives have a fitted effect of over 60% in size)
[2] = qHTS for Inhibitors of the Functional Ribonucleoprotein Complex (vRNP) of Lassa (LASV) Arenavirus: Viability assay - alamar blue signal for LASV Primary Screen (AID 1347083; calls by dose curve; tested in HEK293 reporter line; also: nearly all actives have a fitted effect of over 80% in size)
[3] = qHTS for Inhibitors of the Functional Ribonucleoprotein Complex (vRNP) of Lymphocytic Choriomeningitis Arenaviruses (LCMV): Viability assay - alamar blue signal for LCMV Primary Screen (AID 1347085; calls by dose curve; tested in HEK293 reporter line; also: nearly all actives have a fitted effect of over 80% in size)
[4] = target: Nucleoprotein (Lymphocytic choriomeningitis virus (strain Armstrong)) (UniProt P09992); assay: qHTS for Inhibitors of the Functional Ribonucleoprotein Complex (vRNP) of Lymphocytic Choriomeningitis Arenaviruses (LCMV): LCMV Primary Screen - GLuc reporter signal (AID 1347086); also: nearly all actives have a fitted effect of over 70% in size
[5] = Cytotoxicity counterscreen for inhibitors of SARS-CoV-2 cell entry (AID 1645845); also: nearly all actives have a fitted effect of over 50% in size
How it was run: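 After a 15 min room-temperature ATPLite 1step step, luminescence reflected ATP remaining in HEK293-ACE2 cells exposed to compound for 1 h plus 48 h at 37 C, with percent activity set by cell and no-cell controls.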

[6] = Primary qHTS to identify inhibitors of SARS-CoV-2 cell entry (AID 1645846); conditions: activity change, negative = inhibition: at 57.1 µM (top of the series) unless noted; also: nearly all actives have a fitted effect of over 45% in size
How it was run: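 Inhibition of spike-mediated entry was scored in human ACE2-transfected Expi293F cells. Particles were MLV-pseudotyped with Wuhan-Hu-1 S carrying a 19-aa C-terminal deletion; signal was luciferase after two days, scaled between spike PP and fusion-protein-free PP.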

[7] = tested on: CRL-7250; assay: qHTS assay to identify novel small-molecules to repurpose for Merkel cell carcinoma treatment (AID 1296009; active = well fitted curve in the direction sought with a large enough effect; an effect the other way counts as inactive or inconclusive; also: nearly all actives have a fitted effect of over 60% in size); conditions: MCC and control cell lines, CellTiter-Glo viability, 72 h; series mostly up to 92 µM
How it was run: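 Viability readout: ATP luminescence (CellTiter-Glo) after 72 hr drug exposure at 37 degree celsius. Dose-response format was 8 points for NPC and 11 points for MIPE; data normalized to in-plate controls.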

[8] = Validation screen for inhibitors of Lassa infection (AID 463096)
[9] = Inducers of the Endoplasmic Reticulum Stress Response (ERSR) in human glioma: Validation (AID 504836; active = well fitted curve in the direction sought with a large enough effect; an effect the other way counts as inactive or inconclusive)
How it was run: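 Stably transfected U87-MG human glioma cells carrying a GRP78-based luminescent sensor were seeded at 1000 cells/well, pin-dosed with compounds and incubated 16 h. Luciferase reagent was then added, and end-point luminescence was read after 10 min at room temperature.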

[10] = qHTS profiling of the MIPE4 collection as inhibitors of Plasmodium falciparum (3D7) proliferation (AID 743344; call rule not given here); conditions: P. falciparum 3D7 in erythrocytes, SYBR Green DNA fluorescence, 72 h; at 28.5 µM (top of the series) unless noted
How it was run: (§1)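 Parasite DNA was quantified by SYBR Green I fluorescence (ex 485, em 535 nm) after overnight lysis in saponin/Triton buffer at room temperature. Cultures at 0.3% parasitemia and 2.5% hematocrit were first exposed to compound for 72 h at 37 C; signals were normalised to artemisinin (0.29 uM) and vehicle wells.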

[11] = qHTS profiling of the MIPE4 collection as inhibitors of Plasmodium falciparum (DD2) proliferation (Rep 2) (AID 743346; call rule not given here); conditions: P. falciparum Dd2 in erythrocytes, SYBR Green DNA, 72 h; at 28.5 µM (top of the series) unless noted
How it was run: as §1

[12] = qHTS profiling of the MIPE4 collection as inhibitors of Plasmodium falciparum (HB3) proliferation (AID 743347; call rule not given here); conditions: P. falciparum HB3 in erythrocytes, SYBR Green DNA, 72 h; at 28.5 µM (top of the series) unless noted
How it was run: as §1

Chain of Nucleoprotein (Lymphocytic choriomeningitis virus (strain Armstrong)) (P09992 whole entry, looked up): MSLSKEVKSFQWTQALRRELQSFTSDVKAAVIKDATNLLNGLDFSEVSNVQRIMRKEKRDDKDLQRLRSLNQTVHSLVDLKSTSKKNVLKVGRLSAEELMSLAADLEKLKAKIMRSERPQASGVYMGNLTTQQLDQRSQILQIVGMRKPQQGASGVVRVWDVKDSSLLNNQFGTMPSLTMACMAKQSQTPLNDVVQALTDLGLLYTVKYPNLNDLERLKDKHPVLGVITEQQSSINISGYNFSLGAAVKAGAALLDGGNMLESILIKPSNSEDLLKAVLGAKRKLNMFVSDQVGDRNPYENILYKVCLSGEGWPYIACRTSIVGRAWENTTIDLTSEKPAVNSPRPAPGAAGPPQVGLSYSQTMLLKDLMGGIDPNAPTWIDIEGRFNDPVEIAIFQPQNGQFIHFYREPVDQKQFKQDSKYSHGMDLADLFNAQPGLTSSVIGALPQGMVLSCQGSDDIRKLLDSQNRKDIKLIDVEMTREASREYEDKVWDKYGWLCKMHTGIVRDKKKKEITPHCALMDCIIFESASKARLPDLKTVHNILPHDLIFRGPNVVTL

O=C1CCC[C@@H]2[C@H]3CCC[N+]4([O-])CCC[C@@H](CN12)[C@@H]34 (some centres undefined)
inactive: Potency [1] | Potency [2] | Potency [3] | Potency [4] | Potency [5] | Potency [7]
-3.17%: activity change, negative = inhibition [6]

Cc1ccc(CN2CCNCC2)cc1NC(=O)CNc1ccc(F)c(F)c1
inactive: Potency [1] | Potency [2] | Potency [3] | Potency [4] | Potency [6] | Potency [7]

CCN1CCCC1CNC(=O)c1cc(S(N)(=O)=O)ccc1OC (centres undefined)
inactive: Potency [8] | outcome [9] | Potency [1] | Potency [2] | Potency [3] | Potency [4] | Potency [7]

C[C@@H]1C(=O)O[C@H]2CC34[C@H]5C[C@@H](C(C)(C)C)C36[C@H](OC(=O)[C@@H]6O)O[C@@]4(C(=O)O5)[C@]21O (some centres undefined)
inactive: Potency [1] | Potency [2] | Potency [3] | Potency [4] | Potency [6] | Potency [7]
77.1%: parasite growth, % of DMSO control [10]
91.1%: parasite growth, % of control (lower = inhibition) [11]
102%: growth, % of control [12]
